Data: PubChem BioAssay (EPA / NIEHS)
Inconclusive results are not listed. The source made the active and inactive calls. The calls were made as follows, unless noted: active = hit-call score of the fitted dose curve at least 0.9, where 1 is the maximum; inactive = score below 0.9.

Legend:
[1] = tested on: Brachyury (BRA) Protein Expression, TBXT (gene 6862); test: CCTE_Deisenroth_DEVTOX-GLR_Endo_BRA: CCTE's DevTox GLR-Endo Assay Evaluation of Brachyury (BRA) Protein Expression, Deisenroth Lab (AID 2284417)
Summary of the method: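 Percent BRA+ (mesoderm) RUES2-GLR cells after 48 h differentiation with two exposures, 1 nM - 200 uM; 0.2% DMSO control subtracted.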

[2] = CCTE_Deisenroth_DEVTOX-GLR_Endo_CellCount: Viability Assessment in CCTE's DevTox GLR-Endo Assay, Deisenroth Lab (AID 2284420)
Summary of the method: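 Viability in differentiating RUES2-GLR cultures is scored by fluorescent nuclear counts after 48 h and two 24-hourly chemical treatments, as percent change from the 0.2% DMSO control.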

[3] = tested on: SRY-box transcription factor 17 (SOX17) Protein Expression, Deisenroth Lab, SOX17 (gene 64321); test: CCTE_Deisenroth_DEVTOX-GLR_Pluri_SOX17: CCTE's DevTox GLR-Pluri Assay Evaluation of SRY-box transcription factor 17 (SOX17) Protein Expression, Deisenroth Lab (AID 2284427; active = hit-call score of the fitted dose curve at least 0.9, where 1 is the maximum)
Summary of the method: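 Seed cells 24 h; differentiate 48 h, dosing at 0 and 24 h (1 nM - 200 uM); fix, stain nuclei, image 5 fields per well; count SOX17+ cells over total cells and subtract 0.2% DMSO control.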

[4] = tested on: SRY-box transcription factor 2 (SOX2) Protein Expression, Deisenroth Lab, SOX2 (gene 6657); test: CCTE_Deisenroth_DEVTOX-GLR_Pluri_SOX2: CCTE's DevTox GLR-Pluri Assay Evaluation of SRY-box transcription factor 2 (SOX2) Protein Expression, Deisenroth Lab (AID 2284428)
Summary of the method: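 SOX2 expression frequency is scored in a human pluripotent reporter line, RUES2-GLR, exposed to chemicals twice over 48 h. Imaging-based SOX2+ cell percentage is normalized as change versus 0.2% DMSO.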

[5] = tested on: Brachyury (BRA) Protein Expression, Deisenroth Lab, TBXT (gene 6862); test: CCTE_Deisenroth_DEVTOX-GLR_Pluri_BRA: CCTE's DevTox GLR-Pluri Assay Evaluation of Brachyury (BRA) Protein Expression, Deisenroth Lab (AID 2284429; active = hit-call score of the fitted dose curve at least 0.9, where 1 is the maximum)
Summary of the method: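 RUES2-GLR human pluripotent cells differentiated 48 hours with two chemical exposures 24 hours apart, 10-point series 1 nM–200 uM. Fixed, nuclear-stained, imaged; endpoint is percent BRA+ cells minus 0.2% DMSO control.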

[6] = CCTE_Deisenroth_DEVTOX-GLR_Pluri_CellCount: Viability Assessment in CCTE's DevTox GLR-Pluri Assay Evaluation of Total Cell Counts, Deisenroth Lab (AID 2284430)
Summary of the method: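 RUES2-GLR human pluripotent cells, seeded 24 h, then differentiated 48 h with two chemical exposures 24 h apart; 10-point series 1 nM - 200 uM. Fixed, nuclear-stained, imaged (5 fields/well); nuclei count as % change vs 0.2% DMSO.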

Measured: AC50

CC(=O)CC(c1ccccc1)c1c(O)c2ccccc2oc1=O (stereo not drawn)
active: [1] 1.45e-06 µM
inactive: all other assays above

O=C(O)c1cccnc1
inactive: all assays above

Cc1cn([C@H]2C=C[C@@H](CO)O2)c(=O)[nH]c1=O
inactive: all assays above

O=C1NC(=O)C(c2ccccc2)(c2ccccc2)N1
active: [1] 100 µM | [4] 150 µM | [5] 152 µM | [6] 100 µM
inactive: [2]
